# Experimental data taken from PubChem BioAssay (Tox21).
# Values joined by “and” are separate entries in the source; they are usually repeats but may differ in a detail not shown here. Equal values may be shown once. Results filed as inconclusive are left out. Entries that show only a call come without a potency. More than one record can exist for a structure, and the calls need not agree. Active and inactive are the calls of the source. Unless noted, calls come from the whole dose curve; as a rule, active = well fitted curve in the direction sought with a large enough effect in the repeat runs; inconclusive = weak or mixed curves; inactive = no such curve, though single readings can be large; an effect the other way counts as inactive or inconclusive.
# Key:
# [1] = qHTS assay to identify small molecule agonists of H2AX - cell viability counter screen (AID 1224847; calls by dose curve; note: nearly all actives have a fitted effect of over 30% in size; note: potency is the fitted concentration of half-maximal effect)
# Method in brief: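 CHO-K1 cells plated overnight at 37C, then exposed 3 h at 37C to compounds at 15 concentrations (0.76% DMSO final). Viability by CellTiter-Glo luminescence after 30 min at room temperature.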
# [2] = qHTS RealTime-Glo MT Cell Viability Assay in HepG2 cells - 24 hour (AID 1224867); note: nearly all actives have a fitted effect of over 50% in size; note: potency is the fitted concentration of half-maximal effect
# Method in brief: (§1)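 Cells + NanoLuc/prosubstrate dispensed (600 cells/well) → 5 h at 37 C/5% CO2 → compounds in DMSO transferred → 40 h incubation at 37 C, luminescence read at 0, 8, 16, 24, 32, 40 h.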
# [3] = qHTS RealTime-Glo MT Cell Viability Assay in HEK293 cells - 32 hour (AID 1224868); note: nearly all actives have a fitted effect of over 50% in size; note: potency is the fitted concentration of half-maximal effect
# Method in brief: (§2)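 Tox21 10K qHTS, HEK293, 600 cells/well, RealTime-Glo reagent co-dispensed with cells; 5 h preincubation, compound by pintool, 37 C, luminescence at 0–40 h.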
# [4] = A CellTox Green Cytotoxicity Assay to monitor cytotoxicity in HEK293 cells - 0 hour (AID 1224869); note: nearly all actives have a fitted effect of over 50% in size; note: potency is the fitted concentration of half-maximal effect
# Method in brief: (§3)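 Dead-cell fluorescence measured kinetically: asymmetric cyanine dye, HEK293, 600 cells/well, 5 h settle, 23 nL cpd/DMSO, 37 C, reads 0–40 h every 8 h.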
# [5] = qHTS RealTime-Glo MT Cell Viability Assay in HepG2 cells - 40 hour (AID 1224870); note: nearly all actives have a fitted effect of over 50% in size; note: potency is the fitted concentration of half-maximal effect
# Method in brief: (§4)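 Real-time viability: cells seeded at 600 per well together with NanoLuc and cell-permeant prosubstrate, compounds added after 5 h incubation. Luminescence tracked at 0, 8, 16, 24, 32 and 40 h of exposure.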
# [6] = A CellTox Green Cytotoxicity Assay to monitor cytotoxicity in HEK293 cells - 40 hour (AID 1224871); note: nearly all actives have a fitted effect of over 45% in size; note: potency is the fitted concentration of half-maximal effect
# Method in brief: as §3
# [7] = qHTS RealTime-Glo MT Cell Viability Assay in HEK293 cells - 16 hour (AID 1224872); note: nearly all actives have a fitted effect of over 50% in size; note: potency is the fitted concentration of half-maximal effect
# Method in brief: as §2
# [8] = qHTS RealTime-Glo MT Cell Viability Assay in HEK293 cells - 40 hour (AID 1224874); settings: RealTime-Glo luminescence; max response: stronger effect = lower value; note: nearly all actives have a fitted effect of over 50% in size; note: potency is the fitted concentration of half-maximal effect
# Method in brief: (§5)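 600 HEK293 cells per well, dispensed already mixed with RealTime-Glo MT reagents. Compound dosing came 5 h later. The same wells were read for luminescence at 0, 8, 16, 24, 32 and 40 h of exposure at 37 C.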
# [9] = A CellTox Green Cytotoxicity Assay to monitor cytotoxicity in HEK293 cells - 24 hour (AID 1224875); note: nearly all actives have a fitted effect of over 45% in size; note: potency is the fitted concentration of half-maximal effect
# Method in brief: as §3
# [10] = A CellTox Green Cytotoxicity Assay to monitor cytotoxicity in HepG2 cells - 16 hour (AID 1224876); note: nearly all actives have a fitted effect of over 45% in size; note: potency is the fitted concentration of half-maximal effect
# Method in brief: (§6)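 First, HepG2 cells (600/well) mixed with reagent were plated; second, after 5 h at 37 C they received compounds via pintool; third, fluorescence was measured at 0 h through 40 h at 8 h intervals.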
# [11] = qHTS RealTime-Glo MT Cell Viability Assay in HepG2 cells - 32 hour (AID 1224877); note: nearly all actives have a fitted effect of over 55% in size; note: potency is the fitted concentration of half-maximal effect
# Method in brief: as §1
# [12] = A CellTox Green Cytotoxicity Assay to monitor cytotoxicity in HepG2 cells - 24 hour (AID 1224878); note: nearly all actives have a fitted effect of over 45% in size; note: potency is the fitted concentration of half-maximal effect
# Method in brief: as §6
# [13] = A CellTox Green Cytotoxicity Assay to monitor cytotoxicity in HepG2 cells - 40 hour (AID 1224879); note: nearly all actives have a fitted effect of over 40% in size; note: potency is the fitted concentration of half-maximal effect
# Method in brief: as §6
# [14] = qHTS RealTime-Glo MT Cell Viability Assay in HEK293 cells - 0 hour (AID 1224880)
# Method in brief: as §5
# [15] = A CellTox Green Cytotoxicity Assay to monitor cytotoxicity in HEK293 cells - 32 hour (AID 1224881); note: nearly all actives have a fitted effect of over 40% in size; note: potency is the fitted concentration of half-maximal effect
# Method in brief: as §3
# [16] = qHTS RealTime-Glo MT Cell Viability Assay in HepG2 cells - 8 hour (AID 1224873); note: nearly all actives have a fitted effect of over 55% in size; note: potency is the fitted concentration of half-maximal effect
# Method in brief: as §4
# [17] = A CellTox Green Cytotoxicity Assay to monitor cytotoxicity in HepG2 cells - 0 hour (AID 1224882); note: nearly all actives have a fitted effect of over 35% in size; note: potency is the fitted concentration of half-maximal effect
# Method in brief: as §6
# [18] = qHTS assay to identify small molecule antagonists of the estrogen related receptor (ERR) signaling pathway from Tox21 library (AID 1224848); note: nearly all actives have a fitted effect of over 50% in size; note: potency is the fitted concentration of half-maximal effect
# Method in brief: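 Luciferase luminescence (ONE-Glo, 30 min room temperature) was the read-out. Cells of the NTP-supplied ERR line, 2,000 per well, were given 6 h at 37 C before compound addition in DMSO and 18 h exposure at 37 C.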
# [19] = qHTS assay to identify small molecule agonists of the estrogen related receptor (ERR) signaling pathway from Tox21 library (AID 1224849; calls by dose curve; note: nearly all actives have a fitted effect of over 15% in size); settings: ERR reporter cell line, ONE-Glo luciferase, 18 h; at 92.4 µM (top of the series) unless noted
# Method in brief: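 Quantitative HTS in agonist format: NTP ERR cell line, compounds transferred in DMSO after 6 h plating, 18 h incubation at 37 C, ONE-Glo luminescence endpoint.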
Compound,Potency [1],Potency [2],Potency [3],Potency [4],Potency [5],Potency [6],Potency [7],max response [8],Potency [9],Potency [10],Potency [11],Potency [12],Potency [13],Potency [14],Potency [15],Potency [16],Potency [8],Potency [17],Potency [18],"activity change, positive = activation [19]"
c1ccc2c(c1)[nH]c1cnccc12,inactive,inactive,inactive,inactive,inactive,inactive,inactive,0.679% (inactive),inactive,inactive,inactive,inactive,inactive,inactive,inactive,,,,,
Oc1ccc(C2(c3ccc(O)cc3)CCCCC2)cc1,95.4 µM (active),inactive,52.1 µM (active),inactive,inactive,,,,,inactive,inactive,inactive,,inactive,,inactive,46.4 µM (active),inactive,,
[Cl][Sb]([Cl])[Cl],inactive,inactive,,inactive,inactive,24.5 µM (active),inactive,,inactive,inactive,,inactive,,inactive,inactive,inactive,,inactive,,
[CH3][Hg][Cl],50.4 µM (active),10.9 µM (active),4.35 µM (active),inactive,10.9 µM (active),6.9 µM (active),4.89 µM (active),,7.74 µM (active),12.3 µM (active),10.9 µM (active),12.3 µM (active),12.3 µM (active),inactive,7.74 µM (active),15.5 µM (active),3.88 µM (active),inactive,,
CCCCCCCCCC[N+](C)(C)CCCCCCCCCC,40.1 µM (active),7.76 µM (active),1.1 µM (active),inactive,7.76 µM (active),17.4 µM (active),4.36 µM (active),,15.5 µM (active),12.3 µM (active),7.76 µM (active),11 µM (active),8.71 µM (active),inactive,17.4 µM (active),,0.977 µM (active),inactive,,
CC(=O)O[C@H]1CC[C@@]2(C)C(=CC[C@@H]3[C@@H]2CC[C@]2(C)C(=O)CC[C@@H]32)C1,101 µM (active),inactive,49 µM (active),inactive,inactive,,49 µM (active),,,inactive,inactive,inactive,inactive,,,,,inactive,,
CN(C)S(=O)(=O)N(SC(F)(Cl)Cl)c1ccccc1,89.8 µM (active),11 µM (active),3.89 µM (active),inactive,9.77 µM (active),,4.9 µM (active),,13.8 µM (active),12.3 µM (active),9.77 µM (active),7.76 µM (active),4.9 µM (active),inactive,4.9 µM (active),,4.36 µM (active),inactive,,
Clc1ccc(CSC(Cn2ccnc2)c2ccc(Cl)cc2Cl)cc1 (stereo not given),49.2 µM (active),,,inactive,,inactive,,,inactive,inactive,,inactive,inactive,inactive,inactive,,,inactive,,
N#C/C=C/C#N,inactive,,,inactive,inactive,,,,inactive,inactive,inactive,inactive,inactive,,inactive,inactive,,inactive,,
CC(=O)[O-].CC(=O)[O-].[Hg+2],6.35 µM (active),2.19 µM (active),,inactive,2.45 µM (active),5.49 µM (active),,,21.9 µM (active),2.75 µM (active),2.19 µM (active),2.19 µM (active),1.55 µM (active),,7.76 µM (active),2.45 µM (active),1.55 µM (active),inactive,,
CCC(C)c1cc([N+](=O)[O-])cc([N+](=O)[O-])c1OC(=O)C=C(C)C (stereo not given),56.6 µM (active),,21.9 µM (active),inactive,49 µM (active),inactive,49 µM (active),,inactive,inactive,49 µM (active),inactive,,inactive,inactive,,21.9 µM (active),,,
CN(C)C(=S)S,inactive,inactive and 11 µM (active),11.2 µM (active) and 1.73 µM (active) and 11 µM (active),inactive,inactive and 9.77 µM (active),9.97 µM (active) and 1.54 µM (active) and 6.92 µM (active),1.94 µM (active) and 12.3 µM (active),,,inactive and 34.7 µM (active),inactive and 9.77 µM (active),22.3 µM (active) and 5.45 µM (active) and 15.5 µM (active),15.8 µM (active) and 4.86 µM (active) and 11 µM (active),inactive,8.88 µM (active) and 3.07 µM (active) and 6.92 µM (active),inactive,11.2 µM (active) and 1.73 µM (active) and 9.77 µM (active),inactive,,
CCOP(=O)(NC(C)C)Oc1ccc(SC)c(C)c1 (stereo not given),,inactive,12.3 µM (active),inactive,inactive,,,,inactive,,inactive,,,inactive,inactive,inactive,13.8 µM (active),inactive,,
CC(C)Oc1cccc(NC(=O)c2ccccc2C(F)(F)F)c1,,,24.5 µM (active),43.6 µM (active),inactive,61.6 µM (active),,,,43.6 µM (active),,43.6 µM (active),43.6 µM (active),inactive,1.23 µM (active),,,49 µM (active),24.3 µM (active),-38.3% (inactive)
Oc1ccc(C(=C(Cl)Cl)c2ccc(O)cc2)cc1,,inactive,43.6 µM (active),inactive,inactive,inactive,43.6 µM (active),,,inactive,inactive,inactive,inactive,inactive,inactive,inactive,,inactive,34.3 µM (active),-44.3% (inactive)
CC1(C)CC/C(=C/c2ccc(Cl)cc2)C1(O)Cn1cncn1 (stereo not given),,,,inactive,inactive,,,,inactive,inactive,inactive,,,inactive,,inactive,,inactive,,
O=[N+]([O-])c1cc(C(F)(F)F)c(Cl)c([N+](=O)[O-])c1Cl,,21.9 µM (active),5.49 µM (active),inactive,13.8 µM (active),,6.92 µM (active),,7.76 µM (active),49 µM (active),,24.5 µM (active),19.5 µM (active),inactive,7.76 µM (active),,4.9 µM (active),inactive,27.3 µM (active),-73.4% (inactive)
O=c1[nH]c2ccccc2n1CCCN1CCC(n2c(=O)[nH]c3cc(Cl)ccc32)CC1,,inactive,10.7 µM (active),inactive,inactive,inactive,9.52 µM (active),,inactive,inactive,inactive,21.3 µM (active),23.9 µM (active),inactive,inactive,inactive,10.7 µM (active),inactive,,
CCCCCCCCCCCCCCCC[n+]1ccccc1,,,,inactive,,,21.6 µM (active) [middle of 4 runs],,,,,,15.5 µM (active) [middle of 4 runs],inactive,34.2 µM (active) [middle of 4 runs],57.5 µM (active) and 49 µM (active) and 48.3 µM (active),,,,
CC(C)N1C(=O)N(c2ccccc2)CSC1=NC(C)(C)C,,,21.9 µM (active),inactive,inactive,inactive,19.5 µM (active),,inactive,inactive,inactive,inactive,inactive,inactive,inactive,,,inactive,34.4 µM (active),-49.9% (inactive)
S=C(SSC(=S)N1CCCCC1)N1CCCCC1,,,15.1 µM (active),inactive,0.213 µM (active),0.151 µM (active),16.9 µM (active),,inactive,,,,0.169 µM (active),inactive,0.107 µM (active),26.8 µM (active),,inactive,0.473 µM (active),-70.7% [at 42.5 µM] (inactive)
Clc1ccc(-c2ccc(Cl)c(Cl)c2Cl)c(Cl)c1Cl,,inactive,,inactive,inactive,inactive,inactive,,inactive,inactive,inactive,inactive,inactive,inactive,inactive,inactive,,inactive,inactive,6.41% (inactive)
COc1cccc(C(=O)CCN[C@@H](C)[C@H](O)c2ccccc2)c1,,,,,23.9 µM (active),,,,,inactive,23.9 µM (active),,,inactive,,inactive,,inactive,inactive,2.02% [at 42.5 µM] (inactive)
CC(=O)[O-].CC(=O)[O-].O.O.[Cd+2],,,,inactive,inactive,,,,,,,48.3 µM (active),27.2 µM (active),inactive,,inactive,15.3 µM (active),inactive,,
COC(=O)N(C(=O)N1COC2(C(=O)OC)Cc3cc(Cl)ccc3C2=N1)c1ccc(OC(F)(F)F)cc1 (stereo not given),,,inactive,inactive,inactive,inactive,,,inactive,inactive,inactive,inactive,inactive,inactive,inactive,inactive,,inactive,11.9 µM (active),-49.3% [at 42.5 µM] (inactive)
O=C(Nc1ccc2[nH]ccc2c1)c1cc2cc(F)ccc2n1Cc1cccc(F)c1,,,inactive,inactive,,inactive,inactive,,inactive,inactive,,inactive,inactive,inactive,inactive,,,inactive,6.11 µM (active),-52.2% (inactive)
